A selection: hits, their analogues and other compounds. The true share with any hit is near 10%.
Sfp inh = inhibitors of Bacillus subtilis Sfp phosphopantetheinyl transferase. Biochemical Sfp PPTase activity, qHTS. Potency, µM, actives largely listed as inhibitors. hit rate 3.5% among 310,000;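 note: the enzyme is Sfp with the accession as filed and its product quenches rhodamine fluorescence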
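Reaction rates are the 30-min fluorescence difference (ex 525, em 598 nm) in wells containing 15 nM Sfp, 5 uM rhodamine-CoA and 12.5 uM BHQ-2-YbbR at pH 7.6 with 10 mM MgCl2.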
PLK1 PBD block = blocks phosphopeptide binding to human PLK1 polo-box domain; Potency, µM, hits mostly inhibitors; Plk1 PBD binding of FITC phosphopeptide, fluorescence polarization; hit rate 2.8% among 360,000; P53350; note: series mostly up to about 57 µM; nearly all actives have a fitted effect of over 65% in size
G9a block = blocks human histone lysine methyltransferase G9a; G9a H3K9 monomethylation, AlphaScreen, 2 h; hit rate 8.8% among 350,000; Potency, µM (doses to about 102 µM), hits mostly inhibitors; AID 504332; note: nearly all actives have a fitted effect of over 75% in size
Target sequence (Q96KQ7 913-1193 limits assumed): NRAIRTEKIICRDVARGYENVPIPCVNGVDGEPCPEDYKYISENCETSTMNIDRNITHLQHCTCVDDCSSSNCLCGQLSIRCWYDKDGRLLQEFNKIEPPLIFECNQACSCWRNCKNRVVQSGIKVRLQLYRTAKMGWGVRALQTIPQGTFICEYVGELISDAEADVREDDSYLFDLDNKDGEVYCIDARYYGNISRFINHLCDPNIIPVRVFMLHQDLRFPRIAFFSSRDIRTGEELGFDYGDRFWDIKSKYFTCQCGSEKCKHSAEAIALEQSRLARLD
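Compounds were preincubated with 20 nM G9a for 15 min, after which biotinylated H3K9 peptide (500 nM) and SAM (20 uM) started a 2 h room-temperature reaction. Monomethylated product was quantified by antibody-based AlphaScreen chemiluminescence.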
CCT modulator = modulators of cytosolic chaperonin (CCT/TRiC) activity; AID 651819; purified chaperonin ATPase assay, HTRF ADP detection, 30 min; hit rate 0.3% among 360,000; activity change, % (test concentration not listed), hits read low; in the data active = activity change below about -30%
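First, chaperonin was dispensed at 40 nM or 20 nM final depending on batch activity. Next, compounds were pinned at 76 uM and ATP added at 10 uM. After 30 min at 37 °C, ADP detection reagents ran 30 min at ambient temperature.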
Mm-Cpn inhibitor = blocks the Methanococcus maripaludis chaperonin Mm-Cpn; purified Mm-Cpn ATPase, ADP Transcreener TR-FRET; hit rate 0.031% among 330,000; Potency, µM (top dose mostly 76.9 µM), actives largely listed as inhibitors; note: nearly all actives have a fitted effect of over 80% in size
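Purified archaeal Mm-CPN (25nM final) preincubated 10 min at 37degC with compound, then 10uM ATP for 30 min at 37degC; ADP measured by HTRF Transcreener TR-FRET; buffer 30 mM TRIS pH 7.4, 100mM KCl, 5mM MgCl2, 1mM DTT.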
VDR inhibitor = blocks the human vitamin D receptor; Potency, µM, most hits filed as inhibitors; hit rate 0.93% among 400,000; VDR-SRC2-3 peptide fluorescence polarization, 2 h; P11473
Target sequence (P11473 whole entry, looked up): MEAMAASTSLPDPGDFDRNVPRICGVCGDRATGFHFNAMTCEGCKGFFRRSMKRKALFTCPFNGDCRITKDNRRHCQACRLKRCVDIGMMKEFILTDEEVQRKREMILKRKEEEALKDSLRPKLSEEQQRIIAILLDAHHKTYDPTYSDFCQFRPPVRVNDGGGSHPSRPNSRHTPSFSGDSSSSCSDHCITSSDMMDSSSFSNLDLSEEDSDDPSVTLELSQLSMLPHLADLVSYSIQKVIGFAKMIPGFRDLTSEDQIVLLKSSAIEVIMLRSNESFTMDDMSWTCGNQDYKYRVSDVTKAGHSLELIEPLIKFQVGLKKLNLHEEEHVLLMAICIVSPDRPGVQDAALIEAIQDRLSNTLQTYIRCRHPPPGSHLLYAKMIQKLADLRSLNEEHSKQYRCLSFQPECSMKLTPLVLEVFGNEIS
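Compounds are added to VDR with labelled SRC2-3 coactivator peptide and held 2 h at room temperature. Inhibition of the VDR–peptide interaction is then read as a change in fluorescence polarization.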
Each line names hits and unclear results; the compound was inactive in the other large screens. Unless noted, calls come from the whole dose curve; as a rule, active = well fitted curve in the direction sought with a large enough effect; inconclusive = small, poorly fitted or top-dose-only effect, or another doubt; inactive = no such curve, though single readings can be large; an effect the other way counts as inactive or inconclusive.

CCc1ccc2[nH]c(=O)c(CN(CCCN3CCOCC3)C(=O)Nc3cccc(Cl)c3)cc2c1	G9a block 50µM
COc1ccc(CNC(=O)COC(=O)C2CC2C)cc1OC (configuration not stated)	G9a block 14µM (no result: Sfp inh)
O=C(CSc1ncnc2ccccc12)c1ccc2c(c1)OCCO2	G9a block inconclusive, Mm-Cpn inhibitor 20µM
CCCn1c(SCc2nc(-c3cc(OC)ccc3OC)no2)nnc1-c1ccc(Cl)cc1	none (no result: Sfp inh, PLK1 PBD block, CCT modulator, Mm-Cpn inhibitor)
COC(=O)c1cccnc1	G9a block inconclusive, VDR inhibitor inconclusive (no result: PLK1 PBD block, CCT modulator, Mm-Cpn inhibitor)
CC(Nc1ccc(Br)cn1)c1cc(Cl)ccc1O (configuration not stated)	PLK1 PBD block 27µM
COc1cc(C(=O)N2C(=O)CCC2=O)cc(OC)c1OC	G9a block 35µM
O=[N+]([O-])c1cc([N+](=O)[O-])c(Oc2cc(Cl)ccc2Cl)cc1NC1CCCCCCC1	G9a block 39.8µM, VDR inhibitor inconclusive
COc1ccc(CNC(=O)c2ccc3c(c2)NC(=O)C(C)S3)cc1 (configuration not stated)	Sfp inh 22.4µM, PLK1 PBD block 13.4µM, G9a block 10µM, VDR inhibitor inconclusive
CCN(CC)c1ccc(NC(=O)CN2C(=O)CC(C)(C)S(=O)(=O)c3ccccc32)c(C)c1	PLK1 PBD block inconclusive, G9a block 8.9µM
CCCn1c(C)nc2c(N3CCC(N4CCN(C)CC4)CC3)nc(C)nc21	none (no result: PLK1 PBD block, G9a block, CCT modulator, Mm-Cpn inhibitor, VDR inhibitor)
Cc1ccc(C(C)C)cc1OCC(=O)Nc1ccc(N2CCCCC2)cc1	G9a block 16µM (no result: Sfp inh)
Cc1ccc(S(=O)(=O)c2nc(Cc3ccccc3)oc2N2CCOCC2)cc1	G9a block 2.2µM, VDR inhibitor inconclusive (no result: Sfp inh)
CCOC(=O)CSc1nc2ccccc2c(=O)n1C1CCCC1	none
CC1C(=O)CCC1(C(=O)O)c1ccccc1 (configuration not stated)	PLK1 PBD block 24µM
Cc1ccc(C(C)(C)C)c(OCCCn2ccnc2)c1	G9a block 7.9µM
CC(C)N1C/C(=C/c2cccnc2)C(=O)/C(=C/c2cccnc2)C1	VDR inhibitor inconclusive
O=C(CSc1ccc(-c2ccccn2)nn1)c1ccccc1	G9a block inconclusive
CC(C)(C)c1nnc(N/N=C/c2ccccc2)n(N)c1=O	Sfp inh 79.4µM
N#Cc1cc(NC(=O)c2ccc(F)cc2)c(=O)n2c1[nH]c1ccccc12	G9a block 3.5µM (no result: PLK1 PBD block, CCT modulator, VDR inhibitor)
CS(=O)(=O)N(Cc1nnc(-c2cccs2)o1)c1ccc(Cl)cc1F	PLK1 PBD block 12µM
COc1ccc(-c2oc3ncn4nc(-c5ccccc5Cl)nc4c3c2-c2ccc(OC)cc2)cc1	none (no result: Sfp inh, PLK1 PBD block, CCT modulator, Mm-Cpn inhibitor)
Fc1cccc(F)c1/C=C/c1ccc2ccccc2n1	G9a block inconclusive
CC(C)C[C@@H](CC(=O)N[C@@H](CCCN)CC(=O)N[C@@H]1CCCC[C@H]1C(=O)N[C@H](CC(=O)N[C@@H](CCC(=O)O)CC(=O)O)CC(C)C)NC(=O)[C@@H]1CNCC[C@H]1N	none (no result: PLK1 PBD block, G9a block, CCT modulator, Mm-Cpn inhibitor)
O=c1c(O)c(-c2cccs2)oc2ccccc12	G9a block 18µM
C=CCn1c(NC(C)c2cc(Cl)ccc2O)nc2ccccc21 (configuration not stated)	Sfp inh inconclusive, G9a block inconclusive
COc1cc2oc(=O)c(CC(=O)N3CCCCC3)c(C)c2cc1OC	none (no result: Sfp inh, PLK1 PBD block, CCT modulator, Mm-Cpn inhibitor)
CC(C)(C)OC(=O)CN1C(=O)S/C(=C\c2ccc(-c3cccc(C(=O)O)c3)o2)C1=O	G9a block 56µM (no result: PLK1 PBD block, CCT modulator, VDR inhibitor)
Cc1c(OCc2nn[nH]n2)ccc2c(-c3ccccc3)cc(=O)oc12	G9a block 50.1µM
CCCCCNC(=O)C(=O)C1C(=O)Nc2ccccc21 (configuration not stated)	none (no result: G9a block)
C=C1C2CC[C@@]3(C)C(c4ccoc4)OC(=O)C[C@@]13OC1CC(OC(C)=O)C(C)(C)C(CC(=O)OC)[C@@]12C (some centres not stated)	none (no result: PLK1 PBD block, CCT modulator, Mm-Cpn inhibitor)
CSc1ccc(/C=N/Nc2ccc(Cl)c(C(=O)O)c2)cc1	PLK1 PBD block inconclusive, G9a block 10µM
COC(=O)c1c(NC(=O)c2nc(SCc3cccc(C)c3)ncc2Cl)sc2c1CCCC2	none (no result: Sfp inh, PLK1 PBD block, CCT modulator, Mm-Cpn inhibitor)
O=C1CC(N2CCN(c3ccc(O)cc3)CC2)C(=O)N1c1ccc2c(c1)OCO2 (configuration not stated)	Sfp inh 39.8µM, G9a block 15.8µM
CC(NC(=O)C1CCN(S(=O)(=O)c2ccc3c(c2)oc(=O)n3C)CC1)c1ccccc1 (configuration not stated)	none (no result: Sfp inh, PLK1 PBD block, CCT modulator, Mm-Cpn inhibitor)
O=[N+]([O-])c1ccc(-c2nn(-c3ccccc3)cc2/C=N/n2c(-c3cccs3)n[nH]c2=S)cc1	none (no result: G9a block)
CCc1ccc(OCC(=O)c2c(O)c3ccccc3oc2=O)cc1	G9a block 45µM
Cc1cc2nn(-c3ccc(F)cc3)nc2cc1NC(=O)c1cccc([N+](=O)[O-])c1C	none (no result: Sfp inh, PLK1 PBD block, CCT modulator, Mm-Cpn inhibitor)
CC(C)N1CCc2[nH]c(=S)[nH]c(=O)c2C1	Sfp inh 44.7µM, G9a block 39.8µM
COc1cc(OC)c(NC(c2nnc(-c3ccccc3)o2)c2ccc(F)cc2Cl)cc1Cl (configuration not stated)	G9a block 11µM (no result: Sfp inh, PLK1 PBD block, CCT modulator, Mm-Cpn inhibitor)
O=[N+]([O-])c1ccc2c(c1)ncn2-c1ccccc1	none
COc1ccc(/C=N/n2c(-c3n[nH]c4c3CCC4)n[nH]c2=S)cc1OC	G9a block inconclusive
CC1=Nc2cccc3cccc(c23)N1	Sfp inh inconclusive, G9a block 25.1µM
Nc1c(C(=O)Nc2ccccc2F)sc2nc3c(cc12)CCCCCC3	none (no result: Sfp inh, PLK1 PBD block, CCT modulator, Mm-Cpn inhibitor)
COc1ccccc1CNc1cc(-c2ccccc2Cl)ncn1	none (no result: PLK1 PBD block, CCT modulator, Mm-Cpn inhibitor)
CC1CCN(c2oc(/C=C/c3ccc(F)cc3)nc2C#N)CC1	G9a block inconclusive (no result: Sfp inh, PLK1 PBD block, CCT modulator, Mm-Cpn inhibitor)
COc1ccc(OC(C)C(=O)Nc2ccccc2F)cc1 (configuration not stated)	none
COc1ccc(S(=O)(=O)N2CCOCC2)cc1NC(=O)CSc1n[nH]c(C(C)C)n1	Sfp inh 25µM, PLK1 PBD block 27µM, G9a block 28µM
